B1: VH:VL chains; a variant is named by its letters at X, in order (parent)
chain 1: QVQLVQSGAEVKKPGASVKVSCKASGYTFTDYXMHWVRQAPGQGLEWMGXVNPNXXXTTYNQKFEGRVTMTTDTSTSTAYMELRSLRSDDTAVYYCARXNXLDXWGQGTTVTVSS
chain 2: DIQMTQSPSSLSASVGDRVTITCSVSSSVSSIYLHWYQQKPGKAPKLLIYSTSNLASGVPSRFSGSGSGTDFTLTISSLQPEDFATYYCQVYSGYPLTFGGGTKVEIK

The other results are listed elsewhere or left out. How many sequences the whole screen found active is unknown.

The experiment covers variants of B1. Description: yeast display scFab, FACS + sequencing. Conditions: with MET. In a few lines:
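Antigen binding was called positive for sequences present in both antigen-positive samples and negative for those present only in the input. These calls came from deep sequencing, in two replicates, of round-3 sorted and input populations from a heavy-chain CDR mutant scFab yeast surface library. The library was first enriched twice magnetically on HGFR-Fc-coated Protein A beads and then by FACS, gating the top 50% antigen-positive cells after 3 h labelling at room temperature with 1 nM HGFR-Fc plus anti-Myc in PBSB with 1% milk.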
Turning to DRGRDDLV, the antigen binding call was “no binding”.
As for AATTDDAV, the entry is “no binding”.
Then SGRGNAAD, with “no binding”.
As for ATTKSDGV, the entry is “no binding”; as for VEGGTDVA, “no binding”; as for DAGTGSGA, “no binding”.
Take YRRRGYVV: the antigen binding call is given as “binds”.
With YTRGADVV, the antigen binding call is given as “no binding”.
Then YEGTGDVV, with “no binding”.
As for SREGGVVV, the entry is “no binding”; as for YRRRGVVV, “binds”.
Then YRRRGDVV, with “binds”.
Take YERRNDVV: the antigen binding call was “binds”.
Then YEGGTDVV, with “no binding”; and YRARGVVV, with “no binding”; and SGGRDSGV, with “no binding”.
Regarding AARADDSA, the antigen binding call is given as “no binding”.
Then YRAEGYVV, with “binds”.
As for VGGGAAGV, the antigen binding call is reported as “no binding”.
Then YRGRGFSD, with “binds”.
Then YTEKTFSD, with “no binding”.
Then YRGRGVSD, with “binds”; and YRGRGFSA, with “binds”; and FRGRGFSA, with “no binding”.
As to YKGRGFSD, the antigen binding call is “no binding”.
As for DTTGSDVY, the entry is “no binding”.
On to ATGRAAGD, for which the antigen binding call is recorded as “no binding”.
Then FRTEGSAD, with “binds”; and FRTGGSAD, with “binds”; and FETGGYVY, with “no binding”.
Then SEARSSSV, with “no binding”.
Take YATEGVWV: the antigen binding call is reported as “no binding”.
As for DARGGSSV, the entry is “no binding”.
Then AEREADWV, with “no binding”.
Then VETGNDVA, with “no binding”; and YRGGDYGA, with “no binding”.
In the case of YRGKDSGS, the antigen binding call is reported as “binds”.
Then YRGKDSGA, with “binds”; and YRGKDAGA, with “binds”; and VAGTGSSD, with “no binding”.
As for VEGGGSSS, the entry is “no binding”; as for VRGKGSSS, “binds”; as for VTGTGSSD, “no binding”.
In the case of VRRGDSSD, the antigen binding call is reported as “binds”.
Then VRGKGSSD, with “binds”.
Then VTGGDSSD, with “no binding”.
Then VRKKGVSS, with “no binding”; and VRAGDDSD, with “no binding”.
In the case of VRTADDGA, the antigen binding call was “no binding”.
Take VAATADVA: the antigen binding call is “no binding”.
Then YKGRGSLV, with “binds”; and YKETGYAV, with “binds”; and YKKTGYWV, with “no binding”.
Consider YKGRGYLV, for which the antigen binding call is recorded as “binds”.
As for YKGEGDLV, the entry is “no binding”; as for YGGRGYAV, “no binding”.
Take YKEGAYAD: the antigen binding call is recorded as “no binding”.
Turning to YKGEGYGV, the antigen binding call was “no binding”.
On to YKGRGYAV, for which the antigen binding call is “binds”.
As for DAARGDSA, the entry is “no binding”; as for AKGGGDVV, “no binding”; as for YAEEGVGY, “no binding”.
YRARGAGA: the antigen binding call is given as “binds”.
As for YRARGAVA, the entry is “binds”.
Then YRARGFGA, with “no binding”; and YRARGVGA, with “binds”; and SEARSSSY, with “no binding”.
Then VEEEGAGV, with “no binding”; and DTTKSDGV, with “no binding”; and YRERSSVA, with “binds”.
YRARSSVA: the antigen binding call is listed as “binds”.
In the case of YRARSAVA, the antigen binding call is “binds”.
Then SEARSAVA, with “no binding”.
As for SEARSAWA, the entry is “no binding”; as for DRARTFVA, “no binding”.
As for YRARSAWA, the entry is “binds”; as for AEERASAF, “no binding”; as for VAGTGAVV, “no binding”.
Regarding VAEKGDLS, the antigen binding call is on record as “no binding”.
As to VTTKSDLA, the antigen binding call is reported as “no binding”.
For SAGKDDLA, the antigen binding call is on record as “no binding”.
As for DEGGTDVY, the entry is “no binding”; as for YTARGVSF, “no binding”; as for YRARGSLF, “binds”.
As for YRARGSVF, the entry is “binds”; as for FGAATDGV, “no binding”; as for DTREGDGA, “no binding”.
As for FAGRDAVV, the entry is “no binding”; as for DGGKNAGD, “no binding”; as for YKRGSSSY, “binds”.
Consider YKKESDSY, for which the antigen binding call is recorded as “no binding”.
As for FKRGSSSY, the entry is “binds”; as for FKRRDSVY, “no binding”.
Then YKRGGSSY, with “binds”; and FKARDSSA, with “no binding”.
Then VERGGDSY, with “no binding”; and DARGGSSY, with “no binding”.
Consider YERRDVLY, for which the antigen binding call is “no binding”.
Take YARRDVGA: the antigen binding call is given as “no binding”.
As for YRTEDVGA, the entry is “no binding”; as for YRRGGVGA, “binds”.
YEKGGDGA: the antigen binding call is recorded as “no binding”.
In the case of YRKKSVGA, the antigen binding call is listed as “no binding”.
For YREGGDGA, the antigen binding call is recorded as “no binding”.
As for YRRGSVGA, the entry is “binds”; as for YRRGGDGA, “binds”.
As for AGGENDGD, the antigen binding call is “no binding”.
Then SGTKGYWD, with “no binding”; and DTKAAAGD, with “no binding”; and VEGGGDGV, with “no binding”.
As for DAGGASSV, the entry is “no binding”; as for YRGRSSSV, “binds”; as for YTGTSSSV, “no binding”.
Then YRGRSASV, with “binds”; and ARGRSDAV, with “no binding”; and FARETFGV, with “no binding”.
Regarding VETEGDWY, the antigen binding call is given as “no binding”.
Then YRRRGSGV, with “binds”; and YRRRGASV, with “binds”; and YARRGSGV, with “no binding”.
Then YREEGDGV, with “no binding”; and YRRRGDGV, with “binds”; and YGRRGFSV, with “no binding”.
As for YRRRGVGV, the entry is “binds”; as for VETRSDVA, “no binding”.
Turning to VTGTSDLY, the antigen binding call is listed as “no binding”.
As for VTAGDDVY, the entry is “no binding”.
As for DAGRGDGF, the entry is “no binding”.
As for DATGGYAV, the entry is “binds”; as for YRRRGFGV, “binds”; as for YRRRGAGV, “binds”.
Consider YKRRDFGV, for which the antigen binding call is “no binding”.
Then VATGGYAV, with “no binding”; and DAAGAAGV, with “no binding”; and DARRGAGV, with “binds”.
As for YATGGYAV, the antigen binding call is “no binding”.
As for DAGGAAGV, the antigen binding call was “no binding”.
Then VTGTGAVV, with “no binding”; and VEGTNDVV, with “no binding”.
As to VKRGSAAA, the antigen binding call is given as “binds”.
Consider VKGRAAVA, for which the antigen binding call was “no binding”.
As to YTRAGAAA, the antigen binding call was “no binding”.
Then YARADAAA, with “no binding”; and YKRGGAAA, with “binds”; and AKRGSAAV, with “no binding”.
Then DKEGGAAA, with “no binding”.
Take VTTKSAAV: the antigen binding call is listed as “no binding”.
For the variant VKRGSAAV, the antigen binding call is reported as “binds”.
As for YKRGSAAA, the entry is “binds”; as for FKRKAAAA, “no binding”.
Then DAGTGDGV, with “no binding”; and DEGRGDGV, with “no binding”.
As for VTGESAAV, the entry is “no binding”; as for DEARSDGA, “no binding”.
For YRRRGASD, the antigen binding call was “binds”.
Regarding YRRRGSSD, the antigen binding call is recorded as “binds”.
As for YRRRGYSD, the entry is “no binding”; as for FRRRGSSD, “binds”; as for FRTRGSSD, “binds”.
Turning to FRREGSSD, the antigen binding call is given as “no binding”.
Then YAGTGDLV, with “no binding”.
For YRTRSSGA, the antigen binding call is recorded as “binds”.
As for VRTRSFGA, the entry is “no binding”.
Then YRTRSAGA, with “binds”.
Turning to DETRSAGA, the antigen binding call was “no binding”.
As for SGRGNDAV, the antigen binding call was “no binding”.
As for YRRGGYAV, the entry is “binds”.
Then DARGGAAV, with “no binding”; and YRRGAAAV, with “binds”; and YRKGGAAV, with “binds”.
As for ARRGAYGV, the antigen binding call is “no binding”.
Then YRTRGYAV, with “no binding”; and YRRGGAAV, with “binds”; and YARAGYAV, with “no binding”.
Then YTRGADGV, with “no binding”; and AEGTSAVF, with “no binding”.
Then DAGGGDGA, with “no binding”; and AARADFGV, with “no binding”; and ATTKSDGA, with “no binding”.
For the variant YRTRGSWD, the antigen binding call is reported as “binds”.
As for VATRGFWD, the antigen binding call was “no binding”.
On to VRTRGSWD, for which the antigen binding call is “binds”.
With YRTRSSWD, the antigen binding call is on record as “binds”.
As for DATRSSWD, the entry is “no binding”.
Then DRGKNDGD, with “no binding”; and DKEGGDGA, with “no binding”.
Then YRRRSAGA, with “binds”.
Take DREEGAGA: the antigen binding call was “no binding”.
As for YRRRSAVA, the entry is “binds”.
Then DREGDAVA, with “no binding”.
Then VTGGDDGA, with “no binding”; and VEGADAVA chain 1 G106S, with “no binding”; and AGGGNSGV, with “no binding”.
In the case of VKGKSSWS, the antigen binding call is listed as “no binding”.
Then VKGRASWS, with “no binding”; and SKGRSSWS, with “no binding”; and YKGRGSWS, with “binds”.
In the case of VKGRGSWS, the antigen binding call is on record as “binds”.
Regarding YKGGSDVY, the antigen binding call is reported as “binds”.
VKGTDAWY: the antigen binding call was “no binding”.
Then YKGTDAWY, with “no binding”; and YKGGSAGY, with “binds”.
Then YKGEDDVY, with “no binding”; and VKGGAAVY, with “no binding”.
Then YEGGGDVY, with “no binding”.
YKGGSAWY: the antigen binding call is on record as “binds”.
For the variant DEKEGDAA, the antigen binding call is recorded as “no binding”.
Then YEGGADVD, with “no binding”; and YRGGAAWD, with “binds”.
For the variant YAGGAYLY, the antigen binding call is given as “no binding”.
Then YRGGAAWY, with “binds”.

Values taken from the emibetuzumab library of Makowski et al. (2022).
